Test results: PubChem BioAssay
Calls of active or inactive are those of the source. Unless noted, no rule for the calls is given here.

How the values were obtained:
[1] = HepG2 liver cancer cell viability effects, profiling panel, resazurin fluorescence, 24 h, PK04 Diversity Set (AID 1172); details: higher = more signal
[2] = basal S. cerevisiae growth modulation, no modifier, primary screen, OD600, strain BY4716, 24 h, basal condition (AID 1173); details: OD600, 24 h, higher = more signal, called active from +8 up or from −8 down
[3] = MM1S myeloma cell viability, profiling panel, resazurin fluorescence, basal, 24 h, PK04 Diversity Set (AID 1174); details: higher = more signal, called active from +8 up or from −8 down;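 also: MM1S multiple myeloma cell line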
[4] = target: Dihydroorotate dehydrogenase (quinone), mitochondrial (Plasmodium falciparum (isolate 3D7)) (UniProt Q08210); experiment: PfDHODH enzyme inhibitors, primary screen, biochemical, C-terminal His tag, absorbance 600 nm (AID 1175); details: DCIP absorbance 600 nm, higher = more signal, called active from +8 up or from −8 down;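 also: recombinant parasite enzyme with a five histidine tag at its C terminus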
Dihydroorotate dehydrogenase (quinone), mitochondrial (Plasmodium falciparum (isolate 3D7)), sequence (Q08210 whole entry, looked up): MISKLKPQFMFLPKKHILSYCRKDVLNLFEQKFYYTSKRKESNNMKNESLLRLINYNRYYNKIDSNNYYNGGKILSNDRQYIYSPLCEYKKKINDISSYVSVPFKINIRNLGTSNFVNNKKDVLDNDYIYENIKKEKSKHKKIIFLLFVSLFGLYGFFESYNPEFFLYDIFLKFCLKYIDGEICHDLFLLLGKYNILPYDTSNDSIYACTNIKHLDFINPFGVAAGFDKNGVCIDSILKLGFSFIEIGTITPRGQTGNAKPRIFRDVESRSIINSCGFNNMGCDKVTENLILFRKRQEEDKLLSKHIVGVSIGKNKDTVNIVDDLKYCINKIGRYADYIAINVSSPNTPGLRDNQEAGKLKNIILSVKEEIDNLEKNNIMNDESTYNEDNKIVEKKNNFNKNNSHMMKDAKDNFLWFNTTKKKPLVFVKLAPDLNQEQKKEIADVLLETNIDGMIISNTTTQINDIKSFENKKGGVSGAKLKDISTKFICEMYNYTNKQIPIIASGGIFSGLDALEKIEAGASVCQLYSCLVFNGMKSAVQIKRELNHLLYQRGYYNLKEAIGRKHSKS

[5] = P. aeruginosa biofilm formation inhibitors, primary screen, strain PAO1, LB-PBS medium, absorbance 600 nm (AID 1176); details: P. aeruginosa PAO1 growth/biofilm, A600, 12 h; higher = more signal
[6] = S. cerevisiae RM11-1a growth modifiers, primary screen, strain RM11-1a, OD600, basal, 24 h (AID 1177); details: OD600, 24 h, higher = more signal, called active from +8 up or from −8 down;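 also: cultures grown under basal conditions with no added stressor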
[7] = E. coli acrAB mutant growth effects, primary screen, E. coli filamentation inducers, strain DRC39, OD650, 24 h (AID 1178); details: higher = more signal, called active from +8 up or from −8 down;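 also: growth measured as culture turbidity by optical density at 650 nm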
[8] = E. coli acrAB mutant growth effects, primary screen, E. coli filamentation inducers, strain DRC39, OD650, 48 h (AID 1179);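 also: screen aims at cell division blockers that make cells filament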; details: E. coli DRC39 delta-acrAB growth, higher = more signal, called active from +8 up or from −8 down
[9] = RPMI8226 myeloma cell viability, profiling panel, resazurin fluorescence, basal, 24 h, PK04 Diversity Set (AID 1180); details: higher = more signal;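 also: RPMI8826 multiple myeloma cell line at 5000 cells per well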
[10] = target: E3 ubiquitin-protein ligase XIAP (Homo sapiens) (UniProt P98170); experiment: XIAP binders, primary screen, biophysical, small-molecule microarray, fluorescence 635 nm (AID 1181); details: small-molecule microarray binding, higher = more signal;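 also: score merges 667 nm emission and signal to noise over triplicate slides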
E3 ubiquitin-protein ligase XIAP (Homo sapiens), sequence (P98170 whole entry, looked up): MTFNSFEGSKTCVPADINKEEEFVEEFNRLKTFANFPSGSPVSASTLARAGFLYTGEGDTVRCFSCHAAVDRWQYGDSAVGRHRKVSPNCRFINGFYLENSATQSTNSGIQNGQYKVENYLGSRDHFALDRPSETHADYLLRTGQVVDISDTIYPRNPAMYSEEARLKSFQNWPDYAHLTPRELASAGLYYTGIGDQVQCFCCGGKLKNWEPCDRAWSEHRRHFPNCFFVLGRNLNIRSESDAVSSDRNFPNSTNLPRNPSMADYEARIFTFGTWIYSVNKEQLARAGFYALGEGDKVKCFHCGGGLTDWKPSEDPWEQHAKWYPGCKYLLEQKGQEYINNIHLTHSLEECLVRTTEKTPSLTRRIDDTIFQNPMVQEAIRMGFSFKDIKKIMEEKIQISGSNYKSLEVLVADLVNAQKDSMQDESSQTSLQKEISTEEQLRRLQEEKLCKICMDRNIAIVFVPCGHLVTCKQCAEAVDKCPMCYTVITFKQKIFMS

[11] = test system: XIP peptide (Xip251-270) binding; experiment: small-molecule binders of XIP peptide, primary screen, biochemical, small-molecule microarray, fluorescence 635/667 nm, 0.1 µg/mL protein (AID 1182); details: fluorescent protein binding, 635 nm, higher = more signal, called active from +8 up or from −8 down
XIP peptide (Xip251-270) = experiment: small-molecule binders of XIP peptide, primary screen, biochemical, small-molecule microarray, fluorescence 635/667 nm, 0.5 µg/mL protein (AID 1183); details: small-molecule microarray binding, fluorescence 635 nm; higher = more signal
[12] = Plasmodium falciparum growth inhibition, primary screen, strain 3D7, DAPI fluorescence, 100 nL (AID 1184);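 also: parasites grown inside human red blood cells in medium with human serum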; details: P. falciparum 3D7 growth, 3 d, higher = more signal
[13] = target: Homeobox protein Hox-A13 (Mus musculus) (UniProt Q62424); experiment: inhibitors of HoxA13-DNA binding, primary screen, biochemical, fluorescence polarization, labeled oligonucleotide (AID 1185); details: 15 min, higher = more signal, called active from +8 up or from −8 down
Homeobox protein Hox-A13 (Mus musculus), sequence (Q62424 whole entry, looked up): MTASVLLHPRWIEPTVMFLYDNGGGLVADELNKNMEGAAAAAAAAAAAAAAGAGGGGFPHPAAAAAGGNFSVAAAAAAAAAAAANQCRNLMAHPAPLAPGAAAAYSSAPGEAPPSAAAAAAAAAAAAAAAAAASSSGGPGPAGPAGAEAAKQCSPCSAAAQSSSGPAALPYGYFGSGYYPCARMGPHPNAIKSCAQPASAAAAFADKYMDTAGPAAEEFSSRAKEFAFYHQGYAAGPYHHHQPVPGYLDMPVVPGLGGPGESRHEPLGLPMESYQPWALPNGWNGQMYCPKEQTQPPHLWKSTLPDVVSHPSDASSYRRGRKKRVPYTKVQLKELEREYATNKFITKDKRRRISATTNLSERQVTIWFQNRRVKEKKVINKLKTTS

[14] = inhibitors of hydroxyurea-induced Chk1 phosphorylation, primary screen, imaging, HeLa, phospho-Chk1 antibody, percent positive cells (AID 1186); details: hydroxyurea-induced phospho-Chk1 immunofluorescence imaging, higher = more signal
[15] = inhibitors of hydroxyurea-induced Chk1 phosphorylation, primary screen, imaging, HeLa, phospho-Chk1 nuclear intensity (AID 1187); details: hydroxyurea-induced phospho-Chk1 immunofluorescence imaging, higher = more signal

Compound | z-score [1] | z-score [2] | z-score [3] | composite z-score [4] | z-score [5] | z-score [6] | z-score [7] | z-score [8] | z-score [9] | composite z-score [10] | composite z-score [11] | composite z-score (XIP peptide (Xip251-270)) | z-score [12] | z-score [13] | z-score [14] | z-score [15]
CCCNC(=O)[C@@]1(Sc2ccc(C)cc2)CC(=O)N(Cc2ccccc2C(F)(F)F)[C@@H]1c1ccc(CO)cc1I | -0.103 | -3.06 (inactive) | -2.54 (inactive) | -0.469 (inactive) | 0.298 (inactive) | -1.68 (inactive) | 0.044 (inactive) | -0.478 (inactive) | -2.15 | -0.181 | -0.163 (inactive) | 0.704 | -1.69 | -1.3 (inactive) | -0.104 (inactive) | 0.0829 (inactive)
CN(C)CCCC[C@@H]1NC(=O)[C@H]2C[C@@H](C(=O)NCCCCCN)[C@@H](c3cccc(OCCO)c3)N2C1=O | 0.306 | -0.7 (inactive) | 0.606 (inactive) | -0.997 (inactive) | 0.118 (inactive) | -0.629 (inactive) | 0.139 (inactive) | -0.386 (inactive) | 0.932 | 0.0101 | 2.88 (inactive) | 0.84 | -0.419 | -2.91 (inactive) | 0.658 (inactive) | 0.729 (inactive)
CC(C)[Si](C#CCCCC#N)(Oc1ccccc1Br)C(C)C | -0.192 | -3.82 (inactive) | 0.456 (inactive) | 0.0781 (inactive) | 0.313 (inactive) | -0.218 (inactive) | -0.9 (inactive) | -0.832 (inactive) | -0.193 | -0.0525 | 0.983 (inactive) | -0.0206 | 0.306 | -1.08 (inactive) | 0.365 (inactive) | 0.0882 (inactive)
COCCCNC(=O)[C@@H]1c2ccccc2C(=O)N(Cc2ccccc2)[C@H]1c1ccc(CO)cc1 | 0.0319 | -0.141 (inactive) | 0.0771 (inactive) | -0.62 (inactive) | 0.0993 (inactive) | -0.575 (inactive) | 0.38 (inactive) | 0.0879 (inactive) | 0.279 | -0.0663 | -0.267 (inactive) | 0.401 | 0.207 | -1.77 (inactive) | -0.0813 (inactive) | -0.452 (inactive)
COC(=O)C[C@H]1O[C@@H](CCc2ccccc2)[C@@H](C)[C@@H]1[Si](C)(C)c1ccc(OC)cc1 | 0.294 | -0.938 (inactive) | -0.229 (inactive) | 0.656 (inactive) | -0.529 (inactive) | 0.725 (inactive) | -0.0089 (inactive) | -1.12 (inactive) | -0.206 | 0.152 | -0.633 (inactive) | -0.919 | -1.63 | -4.56 (inactive) | 0.0465 (inactive) | 0.33 (inactive)
COc1cc2c(cc1O)C=[N+](Cc1cc3c(cc1Br)OCO3)CC2 | -0.532 | 0.384 (inactive) | -1.29 (inactive) | 0.707 (inactive) | 0.0898 (inactive) | 0.593 (inactive) | -0.31 (inactive) | -0.3 (inactive) | -0.566 | -0.252 | -0.105 (inactive) | 1.1 | -1.88 | -3.19 (inactive) | -0.126 (inactive) | -0.203 (inactive)
O=C(NCc1ccccc1)[C@@H]1c2ccccc2C(=O)N(C2Cc3ccccc3C2)[C@H]1c1ccc(CO)cc1 | -0.786 | 0.848 (inactive) | -0.139 (inactive) | 0.211 (inactive) | 0.581 (inactive) | 0.644 (inactive) | 0.0426 (inactive) | -0.15 (inactive) | 0.12 | -0.133 | 0.72 (inactive) | 0.731 | -0.276 | -2.13 (inactive) | 0.26 (inactive) | -0.16 (inactive)
NC(=O)[C@@H]1[C@H]2C(=O)O[C@H](c3ccccc3)[C@H](c3ccccc3)N2[C@H](c2ccc(OCCO)cc2)[C@@]12C(=O)Nc1ccc(C#CC3=CCCCC3)cc12 | -1.67 | 0.193 (inactive) | -7.44 (inactive) | 0.207 (inactive) | 1.82 (inactive) | 0.657 (inactive) | -0.0159 (inactive) | -0.668 (inactive) | -6.82 | 0.543 | 0.124 (inactive) | 0.581 | -0.962 | 1.05 (inactive) | -0.0315 (inactive) | 0.0692 (inactive)
COc1ccc(C(=O)Nc2ccc(CN3C(=O)[C@]4(O[C@H](CC(=O)N5CCC[C@H]5CO)[C@@H]([Si](C)(C)c5ccc(OC)cc5)[C@@H]4C)c4ccccc43)cc2)cc1 | -1.79 | 0.082 (inactive) | -2.05 (inactive) | -2.56 (inactive) | 0.0245 (inactive) | 0.557 (inactive) | -0.0895 (inactive) | -0.381 (inactive) | -4.49 | -0.361 | 0.731 (inactive) | 0.76 | 0.0279 | -2.62 (inactive) | 0.303 (inactive) | 0.493 (inactive)
COc1ccc(NC(=O)O[C@H]2[C@H](OC(=O)c3cc4ccccc4[nH]3)[C@@H](OC(=O)c3cc4ccccc4[nH]3)[C@@H](OC)O[C@@H]2CO)cc1 | -1.08 | -0.302 (inactive) | -1.68 (inactive) | -0.558 (inactive) | 0.305 (inactive) | -0.575 (inactive) | 1.13 (inactive) | 1.53 (inactive) | -1.69 | 0.103 | 1.54 (inactive) | -0.135 | -2.16 | -3.86 (inactive) | -0.335 (inactive) | -0.331 (inactive)
C[N+](C)(C)CCCC[C@@H]1NC(=O)[C@@H]2C[C@H](C(=O)NCCCCCCNC(=O)CS)[C@H](c3ccc(O)cc3)N2C1=O | -0.206 | 1.4 (inactive) | -0.387 (inactive) | -0.206 (inactive) | -0.282 (inactive) | 0.144 (inactive) | -0.253 (inactive) | -0.135 (inactive) | -0.437 | -0.0911 | 0.307 (inactive) | 0.496 | 0.504 | -1.32 (inactive) | 0.146 (inactive) | 0.32 (inactive)
CC(C)=CCCC(C)=CC(O)C1C=CC2C(=O)N(c3ccccc3)C(=O)C2N1Nc1ccc(C(C)C)cc1 (centres undefined) | -0.307 | 0.125 (inactive) | -0.862 (inactive) | 0.484 (inactive) | 0.0616 (inactive) | 1.47 (inactive) | -0.427 (inactive) | -0.306 (inactive) | -0.463 | -0.0382 | 0.365 (inactive) | 0.305 | -0.25 | -2.82 (inactive) | 0.342 (inactive) | 0.0288 (inactive)
Cc1c(NC(=O)/C(C#N)=C/c2cccc([N+](=O)[O-])c2)c(=O)n(-c2ccccc2)n1C | 0.131 | -0.701 (inactive) | -1.34 (inactive) | -2.58 (inactive) | 0.972 (inactive) | -2.91 (inactive) | 1.48 (inactive) | 0.837 (inactive) | 0.246 | 0.248 | 0.92 (inactive) | 0.695 | -0.413 | -2.41 (inactive) | -0.782 (inactive) | -1.15 (inactive)
COCCOC(=O)N1C(=O)[C@@]2(c3cc(C#CC4=CCCCC4)ccc31)[C@H](c1ccc(OCCO)cc1)N1[C@H](c3ccccc3)[C@H](c3ccccc3)OC(=O)[C@H]1[C@@H]2C(=O)N1CCc2cc(OC)c(OC)cc2C1 | -0.248 | 0.683 (inactive) | -0.607 (inactive) | -0.0879 (inactive) | 2.68 (inactive) | 4.26 (inactive) | 0.118 (inactive) | 0.796 (inactive) | 0.474 | -0.0872 | 0.411 (inactive) | 0.64 | -2.06 | 3.66 (inactive) | -0.0561 (inactive) | -0.0158 (inactive)
C=C(CCCC)/C(=C/C[C@H](OC(=O)c1ccncc1)c1ccc(OCCO)cc1)c1cc(C(=O)OC)ccc1OC | -0.113 | 0.409 (inactive) | -0.266 (inactive) | -4.01 (inactive) | -0.693 (inactive) | 0.395 (inactive) | -0.981 (inactive) | -0.581 (inactive) | -0.691 | 0.22 | -0.235 (inactive) | -0.132 | -3.09 | -2.79 (inactive) | -1.01 (inactive) | -0.504 (inactive)
C=CC[C@@]1(C(=O)N2CCCCC2)N=C(c2ccc(OCCCO)cc2)O[C@@H]1c1ccccc1CN=[N+]=[N-] | 0.0157 | -0.924 (inactive) | -1.13 (inactive) | -0.0512 (inactive) | 0.205 (inactive) | 0.607 (inactive) | 0.673 (inactive) | -0.526 (inactive) | -1.97 | 0.0297 | 0.274 (inactive) | 0.888 | -2.21 | -0.0816 (inactive) | -0.514 (inactive) | -0.604 (inactive)
COc1ccc([Si](C)(C)[C@@H]2[C@@H](CC(=O)N3Cc4ccccc4C[C@H]3CO)O[C@]3(C(=O)N(Cc4cccc(N5CCC5=O)c4)c4ccccc43)[C@H]2C)cc1 | -0.0715 | 0.984 (inactive) | -0.922 (inactive) | -3.46 (inactive) | 2.04 (inactive) | 1.38 (inactive) | 0.249 (inactive) | -0.0051 (inactive) | -0.828 | 0.0819 | 0.607 (inactive) | 0.736 | -2.55 | -1.51 (inactive) | -0.342 (inactive) | -0.0386 (inactive)
C=CCN1C(=O)[C@]2(Cc3ccccc3)N=C(c3ccc(OCCCO)cc3)O[C@@H]2c2ccccc21 | -0.983 | -1.34 (inactive) | -4.58 (inactive) | -0.963 (inactive) | 0.824 (inactive) | 1.68 (inactive) | 0.0733 (inactive) | 0.884 (inactive) | -5.39 | 0.33 | 0.7 (inactive) | 0.812 | -2.1 | -1.6 (inactive) | -0.535 (inactive) | -0.461 (inactive)
COCCOC(=O)N1C(=O)[C@@]2(c3cc(C#CCCO)ccc31)[C@H](c1ccc(OCCO)cc1)N1[C@H](c3ccccc3)[C@H](c3ccccc3)OC(=O)[C@H]1[C@@H]2C(N)=O | -0.569 | 1.67 (inactive) | -0.371 (inactive) | 0.561 (inactive) | 0.449 (inactive) | 3.69 (inactive) | 0.315 (inactive) | 0.399 (inactive) | -0.103 | -0.192 | 0.464 (inactive) | 0.779 | -0.222 | -1.33 (inactive) | -0.0438 (inactive) | 0.51 (inactive)
